Screening results deposited in PubChem by several laboratories.
Gli-Sufu antag – Gli-Sufu pathway antagonists, primary screen, luciferase luminescence, Sufu-KO-LIGHT cells, uHTS | Sufu-KO-LIGHT fibroblasts, Gli luciferase reporter luminescence | inhibition, % at 5 µM | hit rate 0.74% among 340,000 | AID 588413, 2011;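 active = inhibition above about 55%, limit read from the data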;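 also: 0% = DMSO-treated cells and 100% = wells with medium but no cells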
Jurkat NFkB inh – inhibitors of induced NF-kB luciferase reporter, primary screen, TCR NF-kB activation inhibitor project, cell-based, luminescence, uHTS; Jurkat, PMA/ionomycin-induced NF-kB luciferase reporter; inhibition, % at 4 µM; hit rate 0.53% among 330,000; AID 435003, 2010; in the data active = inhibition above about 50%
Shn3 inh set2 – reduction of Shn3 3'UTR firefly luciferase signal, primary screen, Schnurri-3 inhibitor project, cell-based, Clone20 osteoblasts, set 2 | Clone20 osteoblast Shn3 3'UTR firefly luciferase, 24 h | inhibition, % at 12.5 µM | hit rate 0.52% among 360,000 | AID 588674, 2011;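 active = mean inhibition of at least 75% with every replicate also reaching 75%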;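 also: 0% = median of neutral control wells and 100% = pilot-screen positive control compound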
Mdm2-MdmX inh – inhibitors of human Mdm2-MdmX association, primary screen, cell-based, luminescence, split luciferase, SaOS-2, uHTS | Protein Mdm4 (Homo sapiens) + E3 ubiquitin-protein ligase Mdm2 (Homo sapiens), … | inhibition, % at 8 µM | SaOS-2 split-luciferase Mdm2/MdmX complementation | hit rate 3% among 330,000;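 active = inhibition of at least 50% at 8 µM in the primary screen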
Target sequence (O15151 whole entry, looked up): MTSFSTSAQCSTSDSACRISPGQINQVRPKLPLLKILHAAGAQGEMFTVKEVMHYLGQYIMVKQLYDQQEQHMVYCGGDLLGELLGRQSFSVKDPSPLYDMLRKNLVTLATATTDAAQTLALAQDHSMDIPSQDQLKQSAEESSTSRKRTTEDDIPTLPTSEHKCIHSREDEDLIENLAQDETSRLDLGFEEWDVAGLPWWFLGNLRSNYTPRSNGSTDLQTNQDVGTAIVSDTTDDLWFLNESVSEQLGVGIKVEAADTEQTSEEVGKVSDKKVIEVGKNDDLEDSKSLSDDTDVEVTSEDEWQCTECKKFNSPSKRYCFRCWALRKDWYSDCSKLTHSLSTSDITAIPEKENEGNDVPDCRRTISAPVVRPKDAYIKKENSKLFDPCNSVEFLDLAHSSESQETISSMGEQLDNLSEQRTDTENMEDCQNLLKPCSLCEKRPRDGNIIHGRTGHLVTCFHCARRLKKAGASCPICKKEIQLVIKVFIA
Target sequence (Q00987 whole entry, looked up): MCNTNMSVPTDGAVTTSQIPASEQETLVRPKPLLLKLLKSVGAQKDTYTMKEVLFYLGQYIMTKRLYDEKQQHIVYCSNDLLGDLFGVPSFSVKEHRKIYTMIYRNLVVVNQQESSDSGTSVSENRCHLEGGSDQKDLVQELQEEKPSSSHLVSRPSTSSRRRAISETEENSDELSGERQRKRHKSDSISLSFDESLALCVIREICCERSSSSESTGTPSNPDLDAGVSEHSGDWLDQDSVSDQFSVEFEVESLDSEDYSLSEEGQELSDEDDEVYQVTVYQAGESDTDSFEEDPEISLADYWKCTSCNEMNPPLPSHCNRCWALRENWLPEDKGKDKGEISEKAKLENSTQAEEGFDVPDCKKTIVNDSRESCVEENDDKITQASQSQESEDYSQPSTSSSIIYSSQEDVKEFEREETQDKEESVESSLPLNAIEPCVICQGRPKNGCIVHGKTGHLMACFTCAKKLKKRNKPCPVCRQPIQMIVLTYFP
697 NFkB inh – inhibitors of PMA/ionomycin-induced NF-kB reporter, 697 cells, primary screen, B-cell NF-kB inhibitor project, cell-based, luminescence, uHTS | 697 B-cell NF-kB luciferase reporter, 16 h | inhibition, % at 4 µM | hit rate 0.33% among 330,000 | AID 435022, 2010; in the data active = inhibition above about 35%
Gli-Sufu confirm – Gli-SUFU pathway antagonists, confirmation, single concentration, luciferase luminescence, Sufu-KO-LIGHT cells | inhibition, % at 5 µM | Gli luciferase reporter | shares compounds with Gli-Sufu antag | hit rate 40% among 2,500;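 active = mean inhibition at 5 µM reaching about 45%, limit read from the data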;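 also: plate controls were DMSO-treated cells for no effect and wells lacking cells for full effect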
Gli cytotox – cytotoxicity in Sufu-KO-LIGHT cells, confirmation, cytotoxicity control for Gli-SUFU antagonist project, cell-based, ATP luminescence, single concentration | shares compounds with Gli-Sufu antag | cytotoxicity, % at 5 µM | hit rate 32% among 2,500 | AID 651994, 2013;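 active = mean cytotoxicity at 5 µM above about 25%, limit read from the data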;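 also: cells exposed to compound overnight for roughly 16 to 18 hours; plate controls were DMSO wells with cells for no effect and medium without cells for full effect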
Wnt3a counter – Wnt3a reporter signal inhibition, confirmation, counter-screen for Gli-SUFU antagonist project, Wnt-LIGHT cells, luminescence, single concentration; Wnt3a-driven luciferase reporter; shares compounds with Gli-Sufu antag; AID 651995, 2013; hit rate 20% among 2,500; inhibition, % at 6.25 µM;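 active = mean inhibition above about 25%, limit read from the data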
* marks the source's active call; other numbers are inactive results; . = no result shown. Only some compounds are listed: those with a hit (about 3.8% of all), similar ones and a draw of the others.

SMILES | Gli-Sufu antag | Jurkat NFkB inh | Shn3 inh set2 | Mdm2-MdmX inh | 697 NFkB inh | Gli-Sufu confirm | Gli cytotox | Wnt3a counter
Cc1cccc(NC(=O)CNC(=O)c2sc3ccccc3c2Cl)n1 | -22 | -17 | -32 | 17 | -3 | . | . | .
C[C@@H]1COC(=O)[C@@H](NC(=O)OCC2c3ccccc3-c3ccccc32)C/C=C\C[C@@H](CC(=O)N(CCO)Cc2ccccc2)C(=O)N1 | 75* | 19 | 83 | 1 | 5 | 70* | 21 | -4
COC(=O)c1ccc(-c2ccc([C@H]3[C@H]4C=CC[C@@H](C)[C@@H]4C(=O)N3Cc3ccccc3)c(F)c2)cc1 | 3 | 1 | 8 | 39 | -37 | . | . | .
O=C(C(Cl)c1ccccc1)N1CCOCC1 (stereo not given) | 3 | 8 | -34 | 21 | 22 | . | . | .
CN(C)c1ccc(C(C[N+](=O)[O-])c2c(N)n(C)c(=O)n(C)c2=O)c(F)c1C#N (stereo not given) | -3 | 19 | 68 | 48 | 15 | . | . | .
CCOc1cc(CNC(C)C)c(Cl)cc1OCC(=O)NCCc1ccccc1 | -14 | -38 | 11 | 0 | -24 | . | . | .
CC(C(=O)NCCS(=O)(=O)c1ccc(Cl)cc1)S(=O)(=O)c1ccc(Cl)cc1 (stereo not given) | 72* | -22 | 2 | 1 | -16 | 18 | 6 | 5
Cc1cc(C)c2[nH]c(O)c(N=NC(=S)NCC3CCCO3)c2c1 (stereo not given) | -2 | 8 | -13 | 37 | 21 | . | . | .
Cc1ccc2c(c1)[nH]c1c(N3CCN(Cc4ccccc4)CC3)ncnc12 | 68* | 28 | 72 | 22 | 11 | 63* | 30* | 7
COCCCNC(=O)C[C@H]1C[C@H](C(=O)N(C(C)C)C(C)C)[C@@]2(C)c3[nH]c4cc(-c5ccco5)ccc4c3CCN2C1=O | 3 | . | -18 | 17 | 12 | . | . | .
COc1ccc(CCNC(=S)NC(=O)c2cc(OC)c(OC)c(OC)c2)cc1OC | 50 | 8 | 25 | 9 | -6 | 18 | 9 | 2
CCOc1cc(CN2CCN(CCc3ccccc3)C(CCO)C2)ccc1OC (stereo not given) | 61* | 15 | 7 | 8 | 6 | 14 | 5 | -19
CCCC(=O)Nc1c2c(nn1-c1ccc(OC)cc1)CS(=O)C2 (stereo not given) | 51 | 3 | -3 | -7 | -17 | 8 | 18 | 0
CCc1ccccc1NC(=O)CNC(=O)c1ccccc1OCc1c(C)noc1C | -2 | 7 | 2 | 18 | 17 | . | . | .
CCOc1cccc(-c2c(C(=O)N/N=C(\C)c3ccccn3)nnn2-c2nonc2N)c1 | 75* | . | 94* | . | . | 86* | 51* | 88*
COc1cc2ncnc(NCCc3ccccc3)c2cc1OC | 60* | 24 | 58 | 38 | 9 | 32 | -1 | -27
COc1ccc(-c2ccc(C(=O)NCc3ccco3)c3occc23)c(C)c1 | . | . | -20 | . | . | . | . | .
Cc1ccsc1/C=N/n1c(-c2ccncc2)n[nH]c1=S | 56* | -6 | 4 | 3 | -10 | 10 | 7 | 1
COc1cccc2sc(=NC(=O)CS(=O)(=O)c3ccc(Cl)cc3)n(C)c12 | 73* | 40 | 88* | -3 | -34 | 79* | 29* | 40*
O=C(NCC1CCCO1)C(c1ccncc1)N(Cc1cccs1)C(=O)Cn1nnc(-c2ccc(F)cc2)n1 (stereo not given) | 9 | 4 | -31 | 14 | 13 | . | . | .
CC1=C(C(=O)Nc2ccccc2C)C(c2ccc(C)o2)C2=C(CCCC2=O)N1 (stereo not given) | 97* | -10 | -4 | -6 | -24 | 15 | 6 | 35*
C=C(C)CSc1nc2sc3c(c2c(=O)n1-c1ccc(C)cc1)CCN(C)C3 | 34 | -19 | 18 | 3 | -15 | . | . | .
CN(C)c1ccc(-c2csc(C(C)(O)c3ccc(F)c(F)c3)n2)cc1 (stereo not given) | . | . | 31 | . | . | . | . | .
CCN(CC(=O)NCc1ccc(F)cc1)C(=O)C1CCN(S(=O)(=O)c2ccc(C(C)C)cc2)CC1 | 7 | 11 | 25 | 26 | -19 | . | . | .
